Source: PubChem BioAssay (several laboratories)
dFosB activator = mouse delta FosB homodimer activation | activation, % at 25 µM | purified delta FosB, TAMRA-CDK5 oligo fluorescence polarization; percent of positive-control signal above neutral wells | P13346 | hit rate 0.99% among 340,000 | AID 493131;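 active = mean activation above about 17%, with every replicate also reaching it, limit read from the data, passing the limit was not always enough; inconclusive = only one of the two conditions met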
Platelet DG rel = platelet dense granule release activity; human platelet-rich plasma, SFLLRN dense granule ATP release, luminescence; inhibition, %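 (compounds screened at 7.5 µM in platelet-rich plasma)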; hit rate 0.22% among 300,000;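 active = mean replicate score, as percent of positive control, at or above 50; inconclusive = mean below 50 but at least one replicate at or above 50; inactive = mean and every replicate below 50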
HSF1 inhib = HSF1 inhibition; NIH3T3-HGL HSE-luciferase, MG132-induced, luminescence 8 h; stronger effect = lower value; activity change, negative = inhibition, % at 7.5 µM (by protocol); hit rate 0.77% among 300,000; AID 2098;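 active = more than half of replicate wells show activity change below -50%, luminescence cut by over half; inconclusive = some wells, but at most half, below -50%; inactive = no replicate well below -50%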;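 also: luciferase reports HSF-1 transcriptional activity via heat shock element; 0% = median of DMSO wells and -100% = zero luminescence signal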
HSP90 inh = blocks HSP90-mediated luciferase refolding in reticulocyte lysate. hit rate 0.91% among 290,000. AID 1789. Rabbit reticulocyte lysate, luciferase refolding luminescence, 3 h. inhibition, % at 5.6 µM;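 active = inhibition above the screen-wide mean plus 3 SD, computed separately per campaign, cut at about 16% in these data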;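 also: 0% = DMSO wells and 100% = 60 µM geldanamycin wells; inhibitors lower the luminescence because luciferase stays unfolded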
MPTP inh = permeability transition pore inhibition; isolated mouse mitochondria, Ca2+ swelling absorbance, 30 min; inhibition, % at 10 µM; hit rate 1.4% among 360,000; AID 602449;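 active = inhibition of 50% or more, scaled per plate between neutral and stimulator controls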;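 also: 0% = DMSO wells given calcium and 100% = 1 mM EGTA wells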
HSF-1 act = increases HSF-1 driven luciferase reporter signal; hit rate 1.7% among 300,000; NIH3T3-HGL HSF-1 luciferase reporter, MG132, 8 h; 100% = twice DMSO control signal; activation, % at 9 µM;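 active = mean replicate activation of at least 50% with a set share of replicates each reaching 50%; inconclusive = only one of those two conditions met; inactive = mean below 50% and too few replicates reaching it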;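 also: 0% = median of the neutral control wells and 100% = twice that signal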
HSP90 confirm = HSP90 inhibition, confirmation assay. rabbit reticulocyte lysate, luciferase refolding luminescence, 3 h. inhibition, % at 5.9 µM. hit rate 64% among 2,300. shares compounds with HSP90 inh; in the data active = inhibition above about 18%;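 also: 0% = vehicle wells and 100% = reference inhibitor wells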
luciferase ctr = firefly luciferase inhibition, HSP90 counter-screen | shares compounds with HSP90 inh | purified native firefly luciferase, luminescence | inhibition, % at 5.9 µM | hit rate 48% among 2,300 | AID 1847;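 active = inhibition above the mean inhibition of all tested sample wells plus 3 SD, cut at about 10% in these data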;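 also: 0% = DMSO with luciferase and 100% = wells lacking luciferase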
Target sequence (P08659 whole entry, looked up): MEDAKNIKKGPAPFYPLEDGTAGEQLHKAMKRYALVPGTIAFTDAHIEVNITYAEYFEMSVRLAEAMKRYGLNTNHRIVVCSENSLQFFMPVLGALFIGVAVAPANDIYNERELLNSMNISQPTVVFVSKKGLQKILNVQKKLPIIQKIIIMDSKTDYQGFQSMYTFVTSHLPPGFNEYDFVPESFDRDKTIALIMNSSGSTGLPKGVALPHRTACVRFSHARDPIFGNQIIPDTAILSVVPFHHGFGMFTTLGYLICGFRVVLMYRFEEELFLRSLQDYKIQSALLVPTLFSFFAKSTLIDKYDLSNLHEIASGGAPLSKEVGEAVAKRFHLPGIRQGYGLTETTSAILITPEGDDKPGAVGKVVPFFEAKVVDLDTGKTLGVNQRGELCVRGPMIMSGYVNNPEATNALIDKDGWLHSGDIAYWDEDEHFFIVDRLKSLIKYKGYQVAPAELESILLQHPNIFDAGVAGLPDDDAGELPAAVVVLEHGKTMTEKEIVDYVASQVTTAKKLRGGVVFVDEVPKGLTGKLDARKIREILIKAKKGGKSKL
* hit, by the source's call; ? = inconclusive; . = not tested or not shown. An excerpt weighted towards active compounds, which were near 4.9% of everything screened.

SMILES | dFosB activator | Platelet DG rel | HSF1 inhib | HSP90 inh | MPTP inh | HSF-1 act | HSP90 confirm | luciferase ctr
CCc1ccc(NC(=O)c2cnn3ccccc23)cc1 | -1 | 17 | -32 | 65* | -2 | -30 | 78* | 71*
Cc1cccc(C(=O)O/N=C(\N)c2ccccn2)c1 | -1 | 26 | -49 | 61* | -1 | -52 | 61* | 83*
O=C(NCc1ccco1)C1CCCN(S(=O)(=O)Cc2ccccc2)C1 (configuration not stated) | 3 | -1 | -8 | 49* | 0 | -6 | -2 | -8
COc1ccc(Cl)cc1-c1cc(C(=O)NCc2cc(C(F)(F)F)cc(C(F)(F)F)c2)[nH]n1 | . | . | . | . | 5 | . | . | .
O=[N+]([O-])CC(c1ccccc1)c1c[nH]c2ccccc12 (configuration not stated) | . | 0 | 2 | . | 4 | 11 | . | .
NC(=O)Cc1ncc(C(F)(F)F)cc1Cl | -1 | 12 | -2 | 25* | -1 | 0 | -1 | -5
O=C(O)C1CCCCC1C(=O)Nc1ccc2c(c1)OCCO2 (configuration not stated) | -5 | -1 | -65* | 29* | 1 | -72 | 2 | 6
COc1ccc(/C=C/C(=O)NC(=S)NNC(=O)c2cc(OC)c(OC)c(OC)c2)cc1 | -2 | -12 | -6 | 26* | -3 | 11 | 61* | 27*
COc1cc(C=C2C(=O)c3ccccc3C2=O)ccc1O | -7 | 35 | 4 | 9 | 5 | 5 | . | .
COc1ccc(CCNC(=O)COc2ncnc3ccccc23)cc1OC | 15 | -1 | -4 | 62* | -1 | -7 | -6 | -11
Cn1c(NCc2cc(Br)ccc2O)nc2ccccc21 | -1 | -2 | -13 | -4 | 28 | -3 | . | .
c1ccc(N2CCN(Cc3nc4ccccc4[nH]3)CC2)nc1 | -1 | 1 | -3 | -4 | 0 | -1 | . | .
Cc1cc(C)cc(OCC(=O)Nc2ccccc2N2CCCCC2)c1 | -1 | 2 | -6 | 1 | -1 | -6 | . | .
O=C(Cn1cc(C(=O)c2ccco2)c2ccccc21)NC1CC1 | -3 | 2 | 0 | 25* | -4 | 2 | -9 | -11
Fc1cccc2sc(Nc3nc4ccccc4s3)nc12 | 8 | 11 | 35 | -3 | 39 | 47 | . | .
O=[N+]([O-])c1ccc(N=Nc2ncc[nH]2)cc1 | -4 | -1 | -66* | 55* | 1 | -66 | 57* | -18
CCOC(=O)c1sc2nc(C)nc(SC(C)C(=O)NC3CC3)c2c1C (configuration not stated) | -6 | . | . | . | 0 | . | . | .
Cc1nnc(NC(=O)CSc2nc(N)c(NC(=O)c3cccs3)c(=O)[nH]2)s1 | 10 | 17 | -4 | 5 | 1 | -5 | . | .
Cc1c(-c2nc(-c3ccc(C(C)(C)C)cc3)no2)n(C)oc1=O | 2 | 5 | -74* | 70* | 5 | -78 | 91* | -24
COc1ccc(OC)c(N(CC(=O)N2CCN(Cc3ccccc3)CC2)S(C)(=O)=O)c1 | 3 | 3 | -6 | 20* | 0 | -13 | -1 | -6
O=c1oc2ccccc2c(NC2CCCCC2)c1NS(=O)(=O)c1ccc(Br)cc1 | 7 | 5 | 8 | 6 | -1 | -3 | . | .
Cc1cc(Br)ccc1SCC(=O)OCC(=O)c1c(N)n(C)c(=O)n(C)c1=O | -24 | 16 | -2 | 1 | 0 | -6 | . | .
Cn1c(SCC(=O)Nc2ccc3c(c2)OCO3)nnc1C(F)(F)F | -8 | . | . | . | 0 | . | . | .
O=c1cc(-c2ccccc2)[nH][nH]1 | -5 | 3 | 4 | 40* | 0 | 25 | -9 | -11
O=C(Nc1ccccc1C(=O)N1CCCC1)c1ccccc1 | -4 | -1 | -12 | 27* | -2 | -14 | -3 | -5
CCOC(=O)c1csc(NC(=O)c2ccc(OCC)cc2)n1 | -2 | -1 | 13 | 42* | -3 | 25 | 75* | -14
